# Most compounds without a hit are left out; they make up all but 15% or so of the library.
# 12-LOX inh: blocks human arachidonate 12S-lipoxygenase; purified 12hLO, xylenol orange hydroperoxide absorbance; P18054; 580,000 compounds, 1.1% hits; AID 1671190; Potency, µM (top dose mostly 108 µM), inactives show at the highest dose activity change, negative = inhibition, most hits filed as inhibitors
# Target sequence (P18054 whole entry, looked up): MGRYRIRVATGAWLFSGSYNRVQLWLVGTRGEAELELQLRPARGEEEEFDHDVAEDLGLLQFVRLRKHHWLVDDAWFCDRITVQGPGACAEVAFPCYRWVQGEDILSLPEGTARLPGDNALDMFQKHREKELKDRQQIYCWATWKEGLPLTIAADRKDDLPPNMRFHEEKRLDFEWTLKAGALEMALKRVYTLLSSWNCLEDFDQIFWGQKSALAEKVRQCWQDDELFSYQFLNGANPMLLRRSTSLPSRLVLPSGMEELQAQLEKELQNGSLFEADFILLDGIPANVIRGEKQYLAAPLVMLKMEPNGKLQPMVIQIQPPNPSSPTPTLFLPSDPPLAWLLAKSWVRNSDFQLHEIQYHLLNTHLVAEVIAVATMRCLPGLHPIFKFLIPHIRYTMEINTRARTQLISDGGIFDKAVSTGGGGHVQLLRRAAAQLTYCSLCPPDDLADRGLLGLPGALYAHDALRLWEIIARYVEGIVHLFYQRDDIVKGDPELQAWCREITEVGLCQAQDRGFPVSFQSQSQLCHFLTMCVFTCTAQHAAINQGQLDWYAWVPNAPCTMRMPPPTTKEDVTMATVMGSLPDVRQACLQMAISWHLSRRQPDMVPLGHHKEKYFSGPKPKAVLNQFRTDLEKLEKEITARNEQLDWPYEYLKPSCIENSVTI
#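 Hydroperoxide product was detected by ferrous iron/xylenol orange as the 573 to 405 nm absorbance ratio. Arachidonic acid at 40 uM (final) was turned over for 30 min at room temperature by 150 nM human 12hLO, pH 7.0 Hepes buffer, after 15 min compound preincubation.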
# ELG1 repair inh: inhibitors of ELG1-dependent DNA repair in HEK293T cells. HEK293T ELG1-luciferase reporter, luminescence, 16 h; DNA damage induced by 5-fluorouridine. Potency, µM (titrated, usually from 46.1 µM), without a hit: at the highest dose activity change, negative = inhibition, most hits filed as inhibitors. 330,000 compounds, 2.3% hits. AID 504467; also: nearly all actives have a fitted effect of over 55% in size
#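 Quantitative HTS, concentration-response format. 2,000 cells/well co-treated with 5-fluorouridine and compound, 16 hr in 5% CO2 at 37 °C; ONE-Glo luminescence read after 30 min.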
# TDP1 cell noCPT: qHTS for Inhibitors of human tyrosyl-DNA phosphodiesterase 1 (TDP1): qHTS in cells in absence of CPT | DT40 Tdp1-/- hTDP1 cells, no CPT, ATP luminescence, 48 h | Potency, µM (series often up to 46.2 µM), without a hit: at the highest dose activity change, negative = growth inhibition, most hits filed as inhibitors | 420,000 compounds, 15% hits | AID 686978, 2013; also: nearly all actives have a fitted effect of over 55% in size
#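 Luminescent ATP content (CellTiter-Glo) served as the growth readout. Knockout chicken DT40 cells expressing human TDP1 were exposed to compounds without camptothecin for a minimum 48 hr at 37 °C.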
# RORg inh: ROR gamma (mouse) transcription inhibition; P51450; Drosophila S2 Gal4-RORgamma UAS-luciferase reporter, 20 h; Potency, µM (titrated, usually from 53.6 µM), inactives show at the highest dose activity change, negative = inhibition, actives largely listed as inhibitors; 310,000 compounds, 5.4% hits; also: nearly all actives have a fitted effect of over 60% in size
#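 ROR gamma transcriptional activity was tracked as Gal4-UAS luciferase output in stably transfected Drosophila Schneider cells, with compound added 1 hr before 700 uM copper sulfate induction and a 20 hr ambient-temperature incubation.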
# Gal4-VP16 FLuc: inhibits Gal4-VP16 luciferase reporter, ROR gamma counter-screen. Potency, µM (doses to about 53.6 µM), for inactives: top-dose activity, negative = inhibition, hits mostly inhibitors. 310,000 compounds, 3.5% hits. Drosophila S2 Gal4-VP16 UAS-luciferase, luminescence, 20 h. AID 2546;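 also: Gal4-VP16 expression switched on by copper sulfate through the metallothionein promoter; nearly all actives have a fitted effect of over 50% in size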
# DT40 TDP1 CPT: growth inhibition of DT40 Tdp1-/-;hTDP1 cells with camptothecin (screen for TDP1 inhibitors) | chicken DT40 Tdp1-/-;hTDP1 cells + 20 nM CPT, ATP luminescence, 48 h | Potency, µM (top dose mostly 46.2 µM), for inactives: at the top dose activity change, negative = growth inhibition, actives largely listed as inhibitors | 420,000 compounds, 12% hits | AID 686979; also: nearly all actives have a fitted effect of over 55% in size
#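 Chicken DT40 Tdp1-/- cells stably complemented with human TDP1 were seeded at 400 cells/well in medium containing 20 nM camptothecin, exposed to pin-transferred compounds, and grown at 37 °C for at least 48 hr. Viability was read as ATP luminescence.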
# * hit, by the source's call; u = inconclusive; x = no result given; [ ] = remark or other dose. Calls follow the shape of the dose curve; as a rule, active = well fitted curve in the direction sought with a large enough effect; inconclusive = small, poorly fitted or top-dose-only effect, or another doubt; inactive = no such curve, though single readings can be large; an effect the other way counts as inactive or inconclusive. % is scaled to controls: 0 for no effect and ±100 for the full control effect; potency is read from the fitted curve at half-maximal effect.
SMILES,12-LOX inh,ELG1 repair inh,TDP1 cell noCPT,RORg inh,Gal4-VP16 FLuc,DT40 TDP1 CPT
O=C(NCCc1ccc(Cl)cc1)C1CCCN(c2ncnc3c2nc2n3CCCCC2)C1 (centres undefined),-21%,u,u,-17%,-2%,u
Cc1nc(CN(C)C(=O)c2cc(COc3ccc4ncccc4c3)on2)cs1,-4%,u,5.8µM*,u,6.3µM*,5.8µM*
N#CC(C#N)=C1c2cc(S(=O)(=O)NCCO)ccc2-c2ccc(S(=O)(=O)NCCO)cc21,u,-3%,u,-2%,u,13µM*
Cc1ccc2c(c1)-c1[nH]c(=S)ncc1CS2,32µM*,5%,18µM*,2.2µM*,-13%,u
CCOC(=O)[C@]12CCCC=C1N(Cc1ccc3c(c1)OCO3)C(=O)[C@H](CC(=O)NCCCOC)C2,-2%,x,-27%,x,x,-28%
Fc1ccc(-c2nnc(-c3ccc(Cl)cc3)o2)cc1,-23%,u,-4%,u,12%,-9%
C/C=C\C1=CCCC1Nc1ncnc2ccc(-c3c(C)noc3C)cc12 (centres undefined),x,x,x,11µM*,u,x
COc1ccc(C(=O)Nc2ccccc2C(=O)NC(C)C)cc1OC,0%[57.4 µM],18µM*,u,-42%,-6%,u
CCCCCCOc1ccccc1C(N)=O,x,x,16µM*,7%,3%,u
O=[N+]([O-])c1cccc(-c2n[nH]c(=S)n2-c2ccccc2)c1,x,-8%,-6%,7.1µM*,-8%,3%
Cn1nccc1-c1nccc2c(=O)cc(N3CCOCC3)oc12,16%[176 µM],x,x,x,x,x
Cc1cccc(N2CCN(C(=O)CC(NC(=O)c3ccccc3)c3ccccc3)CC2C)c1 (centres undefined),-24%,-11%,29µM*,-6%[10 µM],-3%,u
COc1ccc(CCNC(=O)c2cc(-c3ccc(Cl)cc3)on2)cc1OC,-21%,x,0%,x,x,-2%
O=C(c1cc(=O)c2ccccc2o1)N(Cc1ccccc1)Cc1ccccc1,3%,x,x,x,x,x
CCc1ccc(CNC(=O)c2cccc(-n3c(C)nc4cccnc43)c2)cc1,-24%,x,16µM*,x,x,13µM*
CNC(=O)c1ccc(NC(=O)Cc2ccc(S(=O)(=O)N3CCOCC3)s2)cc1,0%,0%,-21%,x,x,-2%
O=S(=O)(c1ccc(Br)s1)N1CCC(Cc2ccccc2)CC1,19%,5%,u,13µM*,-11%,14µM*
COc1ccc2c(c1)OC[C@H]1[C@H]2N2C(=O)CN(Cc3ccc(Cl)cc3)C(=O)[C@@]2(C)[C@H]1c1ccccc1,u,-29%,u,x,x,8.2µM*
OCCc1cc(CC2(NC3CCOCC3)COC2)no1,34%[176 µM],x,x,x,x,x
CCCCCCCCOC(=O)C[N+](C)(C)C/C=C(/C)Cl,-13%,0%,10µM*,79%,u,16µM*
O=C(c1ccccc1O)N1N=C(C(F)(F)F)CC1(O)c1ccc([N+](=O)[O-])cc1 (centres undefined),15%,u,u,11µM*,10µM*,-24%
CC(C)/C=N/NC(=O)COc1ccc(C#N)cc1,2%,x,x,x,x,x
CCNc1nc(NCC)n2c(SCC(=O)Nc3ccc(NC(C)=O)cc3)nnc2n1,-18%,3%,5%,x,x,-14%
Cc1c(C(=O)OCCOc2ccccc2)[nH]c2c1C(=O)CC(c1ccccc1Cl)C2 (centres undefined),u,x,1.5µM*,x,x,1.5µM*
COc1ccc(/C=C2/N=C(c3ccc(Cl)cc3Cl)NC2=O)cc1,-18%,x,x,x,x,x
SMILES,12-LOX inh,ELG1 repair inh,TDP1 cell noCPT,RORg inh,Gal4-VP16 FLuc,DT40 TDP1 CPT
O=S(=O)(c1ccc(Cl)s1)N1CCN(C/C=C/c2ccccc2)CC1,u,-17%,u,u,-7%,16µM*
CC1CCN(Cc2c(C(=O)N/N=C/c3ccccc3O)nnn2-c2nonc2N)CC1,13%,u,7.3µM*,10µM*,7.9µM*,8.2µM*
O=C(Nc1cccc(-c2csc(Nc3cccc(C(F)(F)F)c3)n2)c1)c1ccccc1,-2%,21µM*,u,u,-11%,u
COCCn1c(COC)nc2ccccc21,0%,1%,-1%,-11%,0%,1%
Cn1nc(C2CCN(C(=O)COc3ccc(F)cc3)CC2)c2c1CCOC2,47%,x,x,x,x,x
CCn1c(C)c(C(C)=O)c(N2CCN(c3ccccc3)CC2)nc1=S,u,-10%,-9%,-20%,22%,-12%
CCCCOc1ccc(OC(=O)c2cccnc2)cc1,-2%,11%,16µM*,-9%,15%,21µM*
CC1CN(C(=O)Nc2ccc(C(=O)NCc3ccccc3F)cc2)c2ccccc2S1 (centres undefined),-1%,x,15µM*,x,x,23µM*
N#CC(=Nc1ccccc1)c1ccccc1,-34%,x,-11%,x,x,-1%
Cc1ccc(-c2nnc(Nc3ccc(Br)cc3)c3ccccc23)cc1S(=O)(=O)N1CCCCC1,-11%,x,u,x,x,-9%
COc1cc(NC(=O)CN(c2ccc(C)cc2)S(=O)(=O)c2c(C)noc2C)cc(OC)c1,-7%,-22%,7.3µM*,30%,u,18µM*
C[C@@H]1CN([C@@H](C)CO)C(=O)c2cccc(NC(=O)C3CCCCC3)c2O[C@@H]1CN(C)Cc1ccc(Cl)c(Cl)c1,1%,u,21µM*,x,x,10µM*
CC(C)c1ccc(NC(=O)CN2C(=O)C(c3ccccc3)=NC2(C)C)cc1,5%,x,x,x,x,x
CC1(c2ccc(OC(F)F)cc2)NC(=O)N(CC(=O)Nc2ccc3c(c2)OCO3)C1=O (centres undefined),3%,-5%,u,26%,-4%,16µM*
Cc1cc(O)c(C(C)C)cc1C1(c2cc(C(C)C)c(O)cc2C)OC(=O)c2ccccc21,u,16µM*,9.2µM*,u,13µM*,15µM*
Cc1cc(C(=O)Cn2nnc3ccccc3c2=O)c(C)n1-c1ccccc1F,0%,u,u,u,u,u
O=[N+]([O-])c1ccccc1OCCCOc1ccc(Cl)c2cccnc12,-21%,x,x,x,x,x
COc1ccc2cc(C(=O)Nc3ccccc3)c(C)nc2c1,0%,x,x,x,x,x
Cc1ccc(CSC2=Nc3ccccc3C3=NC(CC(=O)NCc4cccs4)C(=O)N23)cc1 (centres undefined),2%,x,16µM*,x,x,16µM*
Cc1cccc(Cn2c(Cc3ccccc3)nc3ccccc32)c1,-11%,11%,u,3.2µM*,4.5µM*,u
CCc1cccc2c(C(=O)CN3C(=O)C(=O)N(C4CCCC4)C3=O)c[nH]c12,58%,1%,-18%,x,x,u

# Screens: PubChem BioAssay, National Center for Advancing Translational Sciences (NCATS)
